PTAP TSG101 blk = qHTS Assay for Iinhibitors of HIV-1 Budding by Blocking the Interaction of PTAP/TSG101. Potency, µM (top dose mostly 115 µM), inactives show at the top dose activity change, negative = inhibition, usual class: inhibitors. Fluorescence polarization, FITC-PTAP peptide / Tsg101 binding. 340,000 tested, under 10 active. AID 493005, 2010; active = well fitted inhibition curve with a large enough effect in the main read-out, with a control signal flat, not every such curve was filed as active; inconclusive = small, poorly fitted or top-dose-only effect, or effect the other way, or a change in a side signal; inactive = no such curve, though single readings can be large or run the other way; note: % of control where 0% means no effect
Target sequence (Q99816 whole entry, looked up): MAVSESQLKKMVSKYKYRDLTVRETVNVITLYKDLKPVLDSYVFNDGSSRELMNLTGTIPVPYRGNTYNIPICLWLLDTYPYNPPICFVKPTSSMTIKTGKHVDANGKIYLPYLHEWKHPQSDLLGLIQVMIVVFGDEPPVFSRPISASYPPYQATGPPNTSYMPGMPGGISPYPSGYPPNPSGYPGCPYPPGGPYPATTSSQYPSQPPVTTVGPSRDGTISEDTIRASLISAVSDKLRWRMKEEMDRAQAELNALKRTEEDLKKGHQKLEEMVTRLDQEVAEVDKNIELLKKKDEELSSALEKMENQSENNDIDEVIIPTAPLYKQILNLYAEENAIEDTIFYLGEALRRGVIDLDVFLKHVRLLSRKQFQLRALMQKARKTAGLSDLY
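Fluorescence anisotropy tracks displacement of a FITC-tagged PTAP peptide (50 nM) from the Tsg101 binding domain (10 uM), following a 20 min room-temperature incubation at pH 7.5.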
KB-V1 MDR tox = qHTS assay for MDR1-selective chemotherapeutics: Primary screen using the drug-selected MDR subline cells KB-V1; KB-V1 MDR cells viability, CellTiter-Glo, 72 h; Potency, µM (top dose mostly 46.1 µM), most hits filed as cytotoxic; 3.4% of 400,000 active; AID 1347076, 2019; note: % is set by controls: 0 for no effect and ±100 for the full control effect; nearly all actives have a fitted effect of over 60% in size
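qHTS viability screen in drug-selected KB-V1 MDR cells: 72 h compound treatment at 37 degrees C, ATP luminescence end point.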
RGS4 inh = Inhibitors of Regulator of G Protein Signaling (RGS) 4: qHTS; Potency, µM (top dose mostly 114 µM), for inactives: at the highest dose activity change, negative = inhibition, most hits filed as inhibitors; 0.039% of 390,000 active; Transcreener GDP fluorescence polarization, RGS4-accelerated GTP hydrolysis; note: % is set by controls: 0 for no effect and ±100 for the full control effect; nearly all actives have a fitted effect of over 75% in size
Target sequence (P49798 whole entry, looked up): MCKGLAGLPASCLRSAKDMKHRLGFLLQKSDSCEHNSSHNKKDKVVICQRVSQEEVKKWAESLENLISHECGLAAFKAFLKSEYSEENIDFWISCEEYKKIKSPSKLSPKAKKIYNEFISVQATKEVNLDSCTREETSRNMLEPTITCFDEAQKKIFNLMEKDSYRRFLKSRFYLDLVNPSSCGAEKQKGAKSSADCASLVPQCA
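MLSMR compounds (23 nl, pin-transferred) preincubated 10 min at room temperature with a 500nM (2x) first reagent, then RGS4 at 900nM (2x) plus Transcreener GDP mix added; fluorescence polarization (620/688 nm) read before and after 90 min at 30 °C.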
MCF10A rerep = A quantitative high throughput screen for small molecules that induce DNA re-replication in MCF 10a normal breast cells; MCF 10A DNA re-replication, Hoechst nuclear intensity, 48 h; 2.9% of 350,000 active; Potency, µM (highest dose often 46.1 µM), inactives show at the highest dose activity, positive = re-replication, usual class: activators; note: % of control where 0% means no effect; nearly all actives have a fitted effect of over 50% in size
SW480 rerep = A quantitative high throughput screen for small molecules that induce DNA re-replication in SW480 colon adenocarcinoma cells. 1.8% of 340,000 active. Potency, µM (series often up to 46.1 µM), for inactives: top-dose re-replication activation, actives largely listed as activators. SW480 DNA re-replication, Hoechst DNA content imaging, 48 h; note: % of control where 0% means no effect; nearly all actives have a fitted effect of over 55% in size
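First, 250 cells per well were seeded. Next, compound or vehicle (23 nL) was pinned in, plates sat 48 hr at 37 C. Finally Hoechst was added for 40 min before fluorescence scanning.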
KB-3-1 tox = qHTS assay for MDR1-selective chemotherapeutics: Primary screen using the parental adenocarcinoma cell KB-3-1 | KB-3-1 viability, CellTiter-Glo ATP luminescence, 72 h | Potency, µM (top dose mostly 46.1 µM), usual class: cytotoxic | 1.4% of 400,000 active | AID 1347075, 2019; note: % is set by controls: 0 for no effect and ±100 for the full control effect; nearly all actives have a fitted effect of over 60% in size
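Screening of KB-3-1 cells (DMEM, 10% FBS, phenol-red free) ran from lowest to highest compound concentration; after 72 h at 37 °C viability was read luminescently and curves fitted.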
Active calls of the source: *; i = inactive; ? = inconclusive; nt = not tested or not shown; ! = a repeat was not active; [ ] = dose if it differs, or a comment. Hits are enriched below; roughly 6.6% of the tested compounds scored in any of these assays. Unless noted, calls come from the whole dose curve; as a rule, active = well fitted curve in the direction sought with a large enough effect; inconclusive = small, poorly fitted or top-dose-only effect, or another doubt; inactive = no such curve, though single readings can be large; an effect the other way counts as inactive or inconclusive. Potency is the fitted concentration of half-maximal effect.

SMILES | PTAP TSG101 blk | KB-V1 MDR tox | RGS4 inh | MCF10A rerep | SW480 rerep | KB-3-1 tox
CCC(=NCc1cccnc1)c1c(O)n(C2CCCCC2)c(=O)[nH]c1=O | -5% | i | -32% | 8% | -4% | i
CN1CCN(c2cccc3c2C(=O)c2ccccc2C3=O)CC1 | 0% | 18µM* | -18% | -1% | -2% | ?
C[C@]12CC[C@@H]3c4ccc(O)c(O)c4CC[C@H]3[C@@H]1CC[C@@H]2O | 0% | i | ? | -3% | ? | ?
COc1ccc(NC2Oc3cc4c(cc3C(c3cc(OC)c(OC)c(OC)c3)C2C)OCO4)cc1 (configuration not stated) | -3% | 5.8µM* | ? | 0.58µM* | 1µM* | 1.6µM*
CN1CCC(O)(c2ccc(F)cc2)C(C(=O)c2ccc(F)cc2)C1 (configuration not stated) | nt | nt | nt | 27µM* | ? | nt
C[C@@H]([C@@H](O)c1ccccc1)N(C)C(=O)Cc1ccccc1 | -3% | i | 4% | 6% | -3% | ?
N#C/C(=C/c1ccc(O)c(O)c1)C(N)=S | nt | nt | 6.7µM* | nt | nt | nt
CCCCCn1c(=O)c(C(=O)Nc2ccccc2S(N)(=O)=O)c(O)c2ccccc21 | -2% | ? | 17% | 4.1µM* | 3.7µM* | 10µM*
CCOC(=O)c1ccc(NC(=O)c2cccn(Cc3ccccc3F)c2=O)cc1 | nt | 5.8µM* | -33% | nt | nt | i
CN(N=O)c1cc(O)ccc1O | nt | nt | 24µM* | nt | nt | nt
O=C1NC(=O)C(=Cc2cc(Cl)ccc2OCc2ccc(C(=O)O)cc2)C(=O)N1 | -6% | i | ? | 0.92µM* | ? | i
CC1(O)CCC2C3CCC4=CC(=O)CCC4=C3C=CC21C (configuration not stated) | -2% | 9.2µM* | -32% | ? | 4% | ?
c1ccc2nc3ccccc3nc2c1 | 0% | i | 4% | ? | 18% | i
Cc1cc2oc(=O)cc(-c3ccccc3)c2c(C)c1-c1ccc(CO)cc1 | -5% | i | 4% | ? | 1% | i
CC(C)(C)c1ccc(/C=C2\Oc3cc(OC(=O)N4CCOCC4)ccc3C2=O)cc1 | -4% | i | -18% | 15µM* | ? | i
O=C1CC(=O)N(c2ccccc2)C(=O)N1 | -5% | ? | ? | 1% | -3% | i
Cc1ccc(-c2cc(C(F)F)n3ncc(C(=O)N4CCc5ccccc5C4)c3n2)cc1 | -2% | ? | -24% | ? | 18µM* | i
COc1ccc(-c2c3c(nc4sc5c(Cl)nc(C)nc5c24)CCC3)cc1 | -3% | ? | -20% | ? | -2% | 7.3µM*
O=Cc1cn(Cc2c(F)cccc2Cl)nc1-c1ccccc1 | 1% | i | -4% | 16% | -11% | i
CCCCCn1c(=O)c(C(=O)Nc2cc(C)ccn2)c(O)c2ccccc21 | -2% | ? | -16% | 12% | -6% | i
CC(O)C1C=CC=CC(=O)OC2CC3OC4C5OC5(C)C(O)CC4(COC(=O)C(O)C(C)CCO1)C2(C)C31CO1 (configuration not stated) | -1% | ? | -12% | ? | 1.8µM* | 0.21µM*
Oc1ccc2c3c1O[C@H]1c4c(c5ccccc5n4Cc4ccccc4)C[C@]4(O)[C@H](C2)N(CC2CC2)CC[C@@]314 | nt | nt | i | nt | nt | nt
Clc1ccc2c(c1)C(OC1CN3CCC1CC3)c1ccccc1CS2 (configuration not stated) | -1% | 16µM* | -16% | ? | ? | ?
Cc1sc2c(c1C)C(c1cccs1)=NCC(=O)N2CC(=O)NCc1cccs1 | -7% | ? | -16% | ? | -2% | i
NC1CC1c1ccccc1 (configuration not stated) | nt | nt | -12%[56.9 µM] | nt | nt | nt
SMILES | PTAP TSG101 blk | KB-V1 MDR tox | RGS4 inh | MCF10A rerep | SW480 rerep | KB-3-1 tox
Cc1cccc(N2CCN(C(=O)C34CC5CC(CC(C5)C3)C4)CC2)c1C | -2% | i | -26% | ? | 3% | i
C[C@@H]1O[C@H](O[C@@H]2C=C3CC[C@H]4[C@@H](CC[C@]5(C)[C@@H](c6ccc(=O)oc6)CC[C@]45O)[C@@]3(C)CC2)[C@@H](O)[C@H](O)[C@@H]1O | nt | nt | nt | -3%[20.6 µM] | ? | nt
O=[N+]([O-])c1ccc(C2[C@H]3C(c4ccccc4)=NC4(CCCC4)N23)cc1 (some centres not stated) | -2% | i | 1% | 4% | -1% | i
NC(=O)c1ncn(C2OC(CO)C(O)C2O)n1 (configuration not stated) | nt | nt | nt | -1% | -3% | nt
Oc1ccc(O)c2c1C1(Cl)C(Cl)=C(Cl)C2(Cl)C1(Cl)Cl | -7% | i | -3% | 16µM* | ? | i
Cc1cc(C(=O)OCC(=O)Nc2cccc(F)c2)c(C)n1C1CC1 | -4% | i | 6% | 4% | 1% | i
COCOC1CCC2C3CCC4=CC(=O)CCC4=C3C=CC12C (configuration not stated) | -5% | ? | -32% | -1% | 0% | i
CC12CC[C@H]3[C@@H](CCC4(O)C[C@H](O)CCC34/C=N/NC(=O)Cc3ccccc3)C1(O)CCC2C1=CC(=O)OC1 (some centres not stated) | 0% | i | -7% | 16% | -7% | i
CCOC(=O)c1ccc(NC(=O)c2sc3nc4c(cc3c2N)N2CCC4CC2)cc1 | nt | i | -1% | nt | nt | i
CC(=O)OC1CC(OC2C(O)CC(OC3C(O)CC(OC4CCC5(C)C(CCC6C5CC(O)C5(C)C(C7=CC(=O)OC7)CCC65O)C4)OC3C)OC2C)OC(C)C1OC1OC(CO)C(O)C(O)C1O (configuration not stated) | -1% | 0.92µM*! | 26% | 0.18µM* | 1.8µM* | ?
O=C(c1cc2cc(Cl)ccc2[nH]1)N1CCC2(CC1)OCCO2 | -1% | i | -34% | 23µM* | -2% | i
COC(=O)C1CN(C#N)N(c2ccc(Cl)cc2)C12c1ccccc1-c1ccccc12 (configuration not stated) | -3% | 12µM* | ? | 7.1µM* | 3.3µM* | 5.2µM*
O=C1Nc2cc(Cl)c(Cl)cc2N2CCNC[C@H]12 | nt | nt | 95%[56.9 µM] | nt | nt | nt
COc1ccc(NC(=O)CSc2nc(-c3cccs3)cc(C(F)(F)F)n2)cc1Cl | nt | 5.2µM* | ? | nt | nt | i
O=C(NCCc1ccccc1)[C@@H]1CC=C[C@@H]2CCN(Cc3ccc(Cl)c(Cl)c3)C(=O)[C@@H]21 | -7% | 16µM*! | -6% | ? | ? | ?
CN(C(=O)Cc1ccc(Cl)c(Cl)c1)[C@H](CN1CCCC1)c1cccc(N=C=S)c1 | nt | nt | -171%[56.9 µM] | nt | nt | nt
NC(N)=N/N=C/c1ccc(N2CCOCC2)cc1 | -2% | i | -1%[56.9 µM] | ? | 6.5µM* | ?
c1ccc(OCc2ccc(CCCN3CCOCC3)cc2)cc1 | nt | i | 17% | 24µM*! | 3% | i

Screens as filed in PubChem BioAssay.
